Records with an inconclusive call do not appear. Active and inactive are the calls of the source. Unless noted, calls come from the whole dose curve; as a rule, active = well fitted curve in the direction sought with a large enough effect; inconclusive = small, poorly fitted or top-dose-only effect, or another doubt; inactive = no such curve, though single readings can be large; an effect the other way counts as inactive or inconclusive.
What was measured:
[1] = target: Lysosomal acid glucosylceramidase (Homo sapiens) (UniProt P04062); experiment: Glucocerebrosidase-p2 (AID 348; in the data active = potency below about 10 µM; note: potency is the fitted concentration of half-maximal effect); conditions: purified GBA, blue fluorogenic substrate, 40 min
Sequence of Lysosomal acid glucosylceramidase (Homo sapiens) (P04062 whole entry, looked up): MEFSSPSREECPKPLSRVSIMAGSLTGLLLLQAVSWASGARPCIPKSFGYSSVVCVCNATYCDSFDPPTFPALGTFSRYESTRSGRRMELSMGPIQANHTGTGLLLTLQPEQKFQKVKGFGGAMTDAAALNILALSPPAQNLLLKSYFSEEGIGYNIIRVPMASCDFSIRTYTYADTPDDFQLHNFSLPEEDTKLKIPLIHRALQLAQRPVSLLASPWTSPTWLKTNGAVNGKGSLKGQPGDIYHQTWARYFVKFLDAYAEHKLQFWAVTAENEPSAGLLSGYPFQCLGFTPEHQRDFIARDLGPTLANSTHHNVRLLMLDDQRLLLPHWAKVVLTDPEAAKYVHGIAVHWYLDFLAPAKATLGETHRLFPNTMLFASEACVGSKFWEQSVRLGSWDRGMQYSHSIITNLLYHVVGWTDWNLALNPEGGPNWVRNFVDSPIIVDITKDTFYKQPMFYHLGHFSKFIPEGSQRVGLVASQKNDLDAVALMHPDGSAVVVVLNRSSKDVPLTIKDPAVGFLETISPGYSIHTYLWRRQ
Procedure, shortened: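 Normal human glucocerebrosidase (0.2 nM) with blue fluorogenic substrate (80 uM final) in citrate/phosphate pH 5.9 with 10mM sodium taurocholate, 0.01% tween-20; 40 min RT, NaOH/glycine stop; fluorescence Ex 365/Em 440; AC50 from a titration from 0.6 nM upwards.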

[2] = AP1 Signaling Pathway (AID 357; active = well fitted curve in either direction with a large enough effect, not every such curve was filed as active;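 note: ME-180 reporter cells stimulated with EGF at its EC50 level; % is set by controls: 0 for no effect and ±100 for the full control effect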); conditions: ME-180 AP-1-bla reporter, EGF-induced, beta-lactamase ratio, 5 h; at 7.69 µM (top of the series) unless noted
Procedure, shortened: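 A ratiometric CCF4 readout (405 nm excitation; 460 and 530 nm emission) quantified AP-1-driven beta-lactamase in ME-180 cells after 5 h with compound and EC50 EGF; AC50 values were derived for activators and inhibitors.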

[3] = target: Cytochrome P450 1A2 (Homo sapiens) (UniProt P05177); experiment: p450-cyp1a2 (AID 410; calls by dose curve; note: potency is the fitted concentration of half-maximal effect;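 for activity change, negative = inhibition: -100% = full effect of reference inhibitor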)
Sequence of Cytochrome P450 1A2 (Homo sapiens) (P05177 whole entry, looked up): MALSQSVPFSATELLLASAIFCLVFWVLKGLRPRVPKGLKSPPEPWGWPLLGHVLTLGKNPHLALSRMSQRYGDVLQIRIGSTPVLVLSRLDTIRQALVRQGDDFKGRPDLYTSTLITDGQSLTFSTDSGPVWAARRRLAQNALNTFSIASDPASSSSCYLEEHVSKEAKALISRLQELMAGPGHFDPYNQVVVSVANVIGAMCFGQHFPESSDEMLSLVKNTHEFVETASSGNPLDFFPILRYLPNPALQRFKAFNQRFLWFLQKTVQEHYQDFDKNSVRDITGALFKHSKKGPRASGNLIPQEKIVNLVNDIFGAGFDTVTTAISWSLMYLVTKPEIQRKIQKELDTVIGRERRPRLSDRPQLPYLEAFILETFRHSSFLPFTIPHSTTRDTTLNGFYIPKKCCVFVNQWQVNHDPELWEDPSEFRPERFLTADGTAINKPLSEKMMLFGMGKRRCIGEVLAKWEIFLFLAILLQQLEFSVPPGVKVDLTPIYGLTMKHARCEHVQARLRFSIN
Procedure, shortened: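 O-Demethylation of luciferin 6' methyl ether by human CYP1A2 is monitored as luciferase luminescence. Substrate sits at Km (100uM); enzyme is 20nM. Values are scaled to 57 uM furafylline as maximal inhibition.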

[4] = Stat Signaling Pathway (AID 446; active = well fitted curve in either direction with a large enough effect, not every such curve was filed as active;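 note: ME-180 cervical cancer cells given 40 pM IL-6 alongside compound; SIE-controlled beta-lactamase reporter measured as 460/530 nm FRET emission ratio; % is set by controls: 0 for no effect and ±100 for the full control effect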); conditions: ME-180 (cervical carcinoma) SIE beta-lactamase reporter, IL-6 stimulated, 5 h; at 7.69 µM (top of the series) unless noted
Procedure, shortened: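 Normalization used AC90 stimulation (300 pM IL-6) and AC90 inhibition (125 nM pan-JAK inhibitor at 40 pM IL-6). The underlying signal is SIE-driven beta-lactamase in ME-180 cells after 5 h IL-6 exposure with compound.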

[5] = target: Glucocorticoid receptor (Homo sapiens) (UniProt P04150); experiment: GR-GFP Redistribution (AID 450;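 active = compounds whose dose series gives a full or clear partial fitted curve of increased nuclear translocation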; note: potency is the fitted concentration of half-maximal effect); conditions: U2OS GR-GFP nuclear translocation, laser cytometry, 2 h
Sequence of Glucocorticoid receptor (Homo sapiens) (P04150 whole entry, looked up, the tested form may be a part): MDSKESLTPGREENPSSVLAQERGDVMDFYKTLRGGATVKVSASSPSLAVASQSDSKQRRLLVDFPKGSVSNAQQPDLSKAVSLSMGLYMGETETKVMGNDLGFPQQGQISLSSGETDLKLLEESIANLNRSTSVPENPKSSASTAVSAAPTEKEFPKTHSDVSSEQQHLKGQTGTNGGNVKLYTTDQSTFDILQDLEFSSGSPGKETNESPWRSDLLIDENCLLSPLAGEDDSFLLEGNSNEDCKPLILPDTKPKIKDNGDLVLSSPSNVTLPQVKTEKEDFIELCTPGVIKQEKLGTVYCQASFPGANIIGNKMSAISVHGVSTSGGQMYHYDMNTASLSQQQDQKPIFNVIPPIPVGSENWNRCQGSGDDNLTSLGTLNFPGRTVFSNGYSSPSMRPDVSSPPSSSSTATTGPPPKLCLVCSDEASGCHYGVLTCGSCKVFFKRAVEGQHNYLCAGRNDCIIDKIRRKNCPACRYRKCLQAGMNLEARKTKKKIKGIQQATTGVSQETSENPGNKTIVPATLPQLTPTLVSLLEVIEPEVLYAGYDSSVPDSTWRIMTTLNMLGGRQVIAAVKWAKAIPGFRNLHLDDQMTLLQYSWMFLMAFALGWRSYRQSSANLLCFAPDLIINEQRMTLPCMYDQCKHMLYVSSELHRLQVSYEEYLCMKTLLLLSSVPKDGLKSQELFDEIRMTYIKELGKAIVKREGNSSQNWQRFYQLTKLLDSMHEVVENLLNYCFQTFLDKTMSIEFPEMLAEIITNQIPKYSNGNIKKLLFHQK

[6] = target: Glucocorticoid receptor (Homo sapiens) (UniProt P04150); experiment: GR-EFC Redistribution (AID 451; calls by dose curve; note: potency is the fitted concentration of half-maximal effect); conditions: CHO-K1 GR-EFC translocation, beta-gal luminescence, 2 h
Procedure, shortened: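 Translocation of GR-ED fusion to nuclear EA restores b-gal, read by luminescence after 1 h room-temperature detection. Engineered CHO-K1 biosensor cells, 1,000/well, exposed 2 h at 37 C to titrations up to 46 uM final.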

[7] = target: Mitogen-activated protein kinase 10 (Mus musculus) (UniProt Q61831); experiment: JNK3 AlphaScreen Assay (AID 530; active = well fitted curve in either direction with a large enough effect, not every such curve was filed as active;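 note: kinase came from lysate of stimulated human HepG2 cells; signal reports phosphorylation of biotinylated GST-cJun 1-79 at Ser73 with 10 µM ATP; % is set by controls: 0 for no effect and ±100 for the full control effect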)
Procedure, shortened: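 qHTS titrations with 15 min compound pre-incubation before adding ATP (10 uM final). Read-out: AlphaScreen of Ser73-phosphorylated biotin-GST-cJun using HepG2 lysate JNK3 activated by IL-1β and TNFα.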

[8] = target: 3',5'-cyclic-AMP phosphodiesterase 4B (Homo sapiens) (UniProt Q07343); experiment: qHTS Assay for Inhibitors of PDE-IV (AID 607; active = well fitted activation curve with a large enough effect in the main read-out, with a control signal flat, not every such curve was filed as active; note: % of control where 0% means no effect)
Sequence of 3',5'-cyclic-AMP phosphodiesterase 4B (Homo sapiens) (Q07343 whole entry, looked up): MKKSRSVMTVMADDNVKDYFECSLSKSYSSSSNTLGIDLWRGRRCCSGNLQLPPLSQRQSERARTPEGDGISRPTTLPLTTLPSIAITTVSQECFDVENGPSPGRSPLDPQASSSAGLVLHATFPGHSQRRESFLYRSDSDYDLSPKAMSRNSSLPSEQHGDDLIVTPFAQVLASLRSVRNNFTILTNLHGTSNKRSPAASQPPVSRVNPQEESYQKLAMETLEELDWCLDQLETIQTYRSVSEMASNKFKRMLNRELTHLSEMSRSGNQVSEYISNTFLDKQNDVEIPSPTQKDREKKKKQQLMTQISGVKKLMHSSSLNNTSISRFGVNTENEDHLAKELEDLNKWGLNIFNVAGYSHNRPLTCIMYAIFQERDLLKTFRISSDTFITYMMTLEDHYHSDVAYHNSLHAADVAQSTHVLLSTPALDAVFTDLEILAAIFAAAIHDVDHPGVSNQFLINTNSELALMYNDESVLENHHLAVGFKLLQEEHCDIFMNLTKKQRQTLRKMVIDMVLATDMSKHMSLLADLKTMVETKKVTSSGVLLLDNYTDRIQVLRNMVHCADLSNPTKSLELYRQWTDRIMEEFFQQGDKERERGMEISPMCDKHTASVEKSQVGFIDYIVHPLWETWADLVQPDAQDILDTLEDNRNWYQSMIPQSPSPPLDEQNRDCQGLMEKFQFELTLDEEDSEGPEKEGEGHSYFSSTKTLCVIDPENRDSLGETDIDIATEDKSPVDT
Procedure, shortened: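 HEK293 ACTOne cells with CNG channel (1000/well), endogenous PDE4; membrane potential dye, compounds up to 22.9 uM final. Fluorescence Ex 535/Em 590; RO 20-1724 (100 uM final) as reference.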

[9] = target: Cytochrome P450 3A4 (Homo sapiens) (UniProt P08684); experiment: qHTS Assay for Inhibitors and Substrates of Cytochrome P450 3A4 (AID 884); note: potency is the fitted concentration of half-maximal effect; nearly all actives have a fitted effect of over 50% in size
Sequence of Cytochrome P450 3A4 (Homo sapiens) (P08684 whole entry, looked up): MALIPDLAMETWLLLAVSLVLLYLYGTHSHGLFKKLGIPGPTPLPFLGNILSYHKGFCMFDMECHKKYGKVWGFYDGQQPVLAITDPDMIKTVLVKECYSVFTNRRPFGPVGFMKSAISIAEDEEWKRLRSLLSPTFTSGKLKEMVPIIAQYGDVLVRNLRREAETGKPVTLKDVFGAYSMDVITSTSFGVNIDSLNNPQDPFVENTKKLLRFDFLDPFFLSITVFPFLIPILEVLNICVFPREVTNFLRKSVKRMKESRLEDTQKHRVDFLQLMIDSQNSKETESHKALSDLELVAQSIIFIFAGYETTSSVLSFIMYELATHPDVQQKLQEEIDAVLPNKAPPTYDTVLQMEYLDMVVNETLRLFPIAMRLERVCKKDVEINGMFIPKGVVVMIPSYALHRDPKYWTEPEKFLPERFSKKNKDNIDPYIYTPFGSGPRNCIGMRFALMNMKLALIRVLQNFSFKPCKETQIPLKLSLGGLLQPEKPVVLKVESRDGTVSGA
Procedure, shortened: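 Luminescent readout of luciferin produced by CYP3A4 (20 nM) dealkylation of Luciferin-PPXE, 25 uM (its KM). NADPH-driven reaction ran 60 min at RT after 10 min compound preincubation; data scaled to 57 uM ketoconazole as 100% inhibition.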

[10] = target: Cytochrome P450 3A4 (Homo sapiens) (UniProt P08684); experiment: qHTS Assay for Activators of Cytochrome P450 3A4 (AID 885); note: nearly all actives have a fitted effect of over 65% in size
Procedure, shortened: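 Human CYP3A4 dealkylates Luciferin-PPXE to luciferin, which luciferase detection converts to light. Substrate was at its KM (25uM), buffer 200mM KPO4, reaction 60 min at RT.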

[11] = qHTS Assay for Lipid Storage Modulators (AID 1519; calls by dose curve); conditions: Drosophila S3 cells, BODIPY lipid droplet/cell ratio, laser cytometry, cells loaded with oleic acid; for activity change, negative = inhibition: at 57.5 µM (top of the series)
Procedure, shortened: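 Cells seeded at 5,000 per well were treated with compounds over a concentration series and loaded with oleic acid (400 uM, as added). Lipid droplet fluorescence (488 nm excitation, 500-530 nm channel) was read by laser-scanning cytometry and normalized to 20 uM Triacsin C.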

[12] = target: Dual specificity protein kinase CLK4 (Homo sapiens) (UniProt Q9HAZ1); experiment: qHTS Assay for Inhibitors of CDC-like Kinase 4 (Kinase-Glo Assay) (AID 1770); note: % is set by controls: 0 for no effect and ±100 for the full control effect; nearly all actives have a fitted effect of over 65% in size
Sequence of Dual specificity protein kinase CLK4 (Homo sapiens) (Q9HAZ1 whole entry, looked up): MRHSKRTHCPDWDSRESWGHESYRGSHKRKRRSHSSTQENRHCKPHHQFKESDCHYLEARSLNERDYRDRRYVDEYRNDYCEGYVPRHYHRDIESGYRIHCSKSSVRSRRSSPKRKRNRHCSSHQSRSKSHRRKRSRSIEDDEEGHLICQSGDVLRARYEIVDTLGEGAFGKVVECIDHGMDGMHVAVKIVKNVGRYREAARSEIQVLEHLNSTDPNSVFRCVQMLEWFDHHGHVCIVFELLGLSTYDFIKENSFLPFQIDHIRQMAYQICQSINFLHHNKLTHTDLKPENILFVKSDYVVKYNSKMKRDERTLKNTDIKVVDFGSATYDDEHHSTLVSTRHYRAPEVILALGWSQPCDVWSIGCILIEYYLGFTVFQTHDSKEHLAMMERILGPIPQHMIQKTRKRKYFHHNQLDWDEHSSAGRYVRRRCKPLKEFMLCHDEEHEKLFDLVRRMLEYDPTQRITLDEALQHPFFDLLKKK
Procedure, shortened: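 Inhibition was judged from remaining ATP, measured by Ultra-Glo luciferase bioluminescence after Clk4 (25 nM) had acted on RS peptide at 1 uM ATP for 4.5 hours, room temperature.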

[13] = target: Dual specificity protein kinase CLK4 (Homo sapiens) (UniProt Q9HAZ1); experiment: qHTS Assay for Inhibitors of CDC-like Kinase 4 (ADP-Glo Assay) (AID 1771); note: % is set by controls: 0 for no effect and ±100 for the full control effect; nearly all actives have a fitted effect of over 70% in size
Procedure, shortened: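 Compounds are pin-transferred onto substrate mix (100 uM RS peptide, 1 uM ATP), then 25 nM Clk4 is added. After 1 hr at room temperature, ADP-Glo reagent runs 45 min, detection reagent 30 min, then luminescence is read.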

[14] = target: Dual specificity protein kinase CLK4 (Homo sapiens) (UniProt Q9HAZ1); experiment: qHTS Assay for Inhibitors of CDC-like Kinase 4 (ADP-FP Assay) (AID 1795);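 note: recombinant human CLK4 phosphorylating RS repeat peptide at 1 µM ATP; % is set by controls: 0 for no effect and ±100 for the full control effect; nearly all actives have a fitted effect of over 60% in size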
Procedure, shortened: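 Inhibition of ADP formation by 6.25 nM Clk4 is measured using 1 uM ATP and 100 uM RS repeat peptide over one hour. Produced ADP displaces a fluorescent tracer from antibody, lowering polarization.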

[15] = target: Ubiquitin carboxyl-terminal hydrolase 1 (Homo sapiens) (UniProt O94782); experiment: Inhibitors of USP1/UAF1: Pilot qHTS (AID 504865);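 note: rhodamine fluorescence freed from ubiquitin-rhodamine substrate followed over time; top concentration of the series differs between compounds; % is set by controls: 0 for no effect and ±100 for the full control effect; nearly all actives have a fitted effect of over 35% in size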
Sequence of Ubiquitin carboxyl-terminal hydrolase 1 (Homo sapiens) (O94782 whole entry, looked up): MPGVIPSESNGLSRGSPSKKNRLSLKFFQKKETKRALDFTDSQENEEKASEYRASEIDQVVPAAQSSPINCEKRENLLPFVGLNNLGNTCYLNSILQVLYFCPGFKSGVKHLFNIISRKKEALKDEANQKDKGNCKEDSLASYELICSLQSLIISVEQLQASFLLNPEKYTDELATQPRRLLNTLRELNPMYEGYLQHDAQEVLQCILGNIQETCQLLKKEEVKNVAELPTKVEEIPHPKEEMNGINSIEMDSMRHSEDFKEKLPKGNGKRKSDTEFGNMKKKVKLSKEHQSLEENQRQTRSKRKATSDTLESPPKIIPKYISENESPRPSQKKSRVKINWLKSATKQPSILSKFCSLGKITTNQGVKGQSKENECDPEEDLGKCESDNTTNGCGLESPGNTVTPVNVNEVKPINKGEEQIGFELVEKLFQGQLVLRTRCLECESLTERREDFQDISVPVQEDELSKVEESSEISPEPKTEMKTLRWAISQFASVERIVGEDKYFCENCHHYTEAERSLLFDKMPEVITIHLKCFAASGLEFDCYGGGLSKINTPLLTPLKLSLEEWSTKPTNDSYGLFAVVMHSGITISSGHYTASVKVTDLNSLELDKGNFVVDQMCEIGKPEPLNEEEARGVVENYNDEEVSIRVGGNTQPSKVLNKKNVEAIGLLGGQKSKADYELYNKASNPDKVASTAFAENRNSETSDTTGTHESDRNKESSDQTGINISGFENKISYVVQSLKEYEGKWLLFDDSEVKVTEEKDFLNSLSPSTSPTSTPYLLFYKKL
Procedure, shortened: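 Kinetic fluorescence assay: 1nM USP1/UAF1, 15 min compound preincubation, then 150nM Ub-Rho; 480/540 nm.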

[16] = NFAT Signaling Pathway (AID 444; active = well fitted curve in either direction with a large enough effect, not every such curve was filed as active;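 note: carbachol stimulus at about its EC50 of 1 µM final; % is set by controls: 0 for no effect and ±100 for the full control effect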); conditions: Jurkat NFAT-bla M1, carbachol, beta-lactamase ratio, 5 h; at 7.69 µM (top of the series) unless noted
Procedure, shortened: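 Read-out: CCF4 FRET ratio (460 nm/530 nm) after 1 h RT dye loading, used for %activity and AC50 from titration series. Cells: Jurkat NFAT-β-lactamase/M1 line, treated with compound plus 1 uM carbachol for 5 h, 37 °C.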

[17] = measured here: cell count channel max response
[18] = measured here: lipid channel max response

Cc1ccccc1-c1cncnc1N1CCN(C)CC1
inactive: Potency [1] > 11.4 µM | activity change, negative = inhibition [2] 7.79% | activity, negative = inhibition [4] 11.4% | Potency [5] > 46 µM | Potency [6] > 46 µM | Potency [7] | Potency [8] | Potency [10] | activity change, negative = inhibition [11] 4.3% | Potency [12] | Potency [13] | Potency [14] | Potency [15]
active: Potency [3] 15.8 µM | Potency [9] 1.58 µM
8.66%: max response [11, 18]
4.53%: max response [11, 17]

O=c1c(-c2ccc(F)cc2)nc2cnc(N3CCOCC3)nc2n1C1CC1
19.7%: max response [11, 18]
inactive: Potency [1] > 11.4 µM | activity change, negative = inhibition [2] 16.2% | Potency [3] | Potency [5] > 9.22 µM | Potency [6] > 46 µM | Potency [7] | Potency [8] | activity change, negative = inhibition [11] 5.31% | Potency [12] | Potency [13] | Potency [14] | Potency [15]
17.4%: max response [11, 17]

COCCn1c(=O)c(-c2ccccc2)nc2cnc(N3CCN(C)CC3)nc21
inactive: Potency [1] > 11.4 µM | activity change, negative = inhibition [2] -12.6% | activity, negative = inhibition [4] -8.44% | Potency [5] > 9.22 µM | Potency [6] > 46 µM | Potency [7] | Potency [8] | activity change, negative = inhibition [11] 3.96% | Potency [12] | Potency [13] | Potency [14] | Potency [15]
11.4%: max response [11, 17]
16.1%: max response [11, 18]

CN(C)Cc1ccccc1-c1nccc(Nc2ccc(F)cc2)n1
inactive: Potency [1] 10.8 µM | activity change, negative = inhibition [2] 7.82% | activity change, negative = inhibition [16] -13.9% | activity, negative = inhibition [4] -5.3% | Potency [5] > 46 µM | Potency [6] > 46 µM | Potency [7] | Potency [10] | activity change, negative = inhibition [11] 5.52% | Potency [12] | Potency [13] | Potency [14] | Potency [15]
active: Potency [3] 3.16 µM
21.6%: max response [11, 17]
26.6%: max response [11, 18]

COc1ccccc1-c1cncnc1N1CCN(C)CC1
28%: max response [11, 17]
29.7%: max response [11, 18]
inactive: Potency [1] > 11.4 µM | activity change, negative = inhibition [2] 3.96% | activity change, negative = inhibition [16] -14.4% | activity, negative = inhibition [4] 4.86% | Potency [5] > 46 µM | Potency [6] > 46 µM | Potency [7] | Potency [8] | Potency [10] | activity change, negative = inhibition [11] 3.21% | Potency [12] | Potency [13] | Potency [14] | Potency [15]

Clc1ccccc1-c1cncnc1NCCN1CCOCC1
inactive: Potency [1] > 11.4 µM | activity, negative = inhibition [4] 7.26% | Potency [5] > 46 µM | Potency [6] > 46 µM | Potency [7] | Potency [8] | activity change, negative = inhibition [11] 1.35% | Potency [12] | Potency [13] | Potency [14] | Potency [15]
20.3%: max response [11, 18]
18.6%: max response [11, 17]

O=c1c(-c2ccc(F)cc2)nc2cnc(N3CCNCC3)nc2n1Cc1cccs1
inactive: Potency [1] > 11.4 µM | Potency [5] > 9.22 µM | Potency [6] > 46 µM | Potency [8] | Potency [10] | activity change, negative = inhibition [11] 1.91% | Potency [12] | Potency [13] | Potency [14] | Potency [15]
8.56%: max response [11, 17]
9.26%: max response [11, 18]
active: Potency [3] 10 µM | activity change, negative = inhibition [16] 200% [activator]

COCCn1c(=O)c(-c2cccs2)nc2cnc(N3CCN(C)CC3)nc21
18.6%: max response [11, 17]
19.9%: max response [11, 18]
inactive: Potency [1] > 11.4 µM | activity, negative = inhibition [4] 12% | Potency [5] > 9.22 µM | Potency [6] > 46 µM | Potency [7] | Potency [8] | Potency [10] | activity change, negative = inhibition [11] 1.3% | Potency [12] | Potency [13] | Potency [14] | Potency [15]
active: Potency [3] 15.8 µM

COc1cccc(Cn2c(=O)c(CCc3ccccc3)nc3cnc(N4CCNCC4)nc32)c1
inactive: Potency [1] > 11.4 µM | activity change, negative = inhibition [2] 4.19% | activity change, negative = inhibition [16] 19.7% | activity, negative = inhibition [4] -8.25% | Potency [5] > 9.22 µM | Potency [6] > 46 µM | Potency [7] | Potency [8] | Potency [10] | activity change, negative = inhibition [11] 3.32% | Potency [12] | Potency [13] | Potency [14] | Potency [15]
12.1%: max response [11, 18]
9.35%: max response [11, 17]

O=c1c(-c2ccccc2)nc2cnc(Oc3cccc(Cl)c3)nc2n1C[C@H]1CCCO1
inactive: Potency [1] > 11.4 µM | activity change, negative = inhibition [16] -8.22% | activity, negative = inhibition [4] -8.43% | Potency [5] > 9.22 µM | Potency [6] > 46 µM | Potency [7] | activity change, negative = inhibition [11] -16.5% | Potency [12] | Potency [13] | Potency [14] | Potency [15]
18.2%: max response [11, 17]
-2.39%: max response [11, 18]

COc1ccc(-n2c(=O)c(-c3cn(C)c4ccccc34)nc3cnc(N4CCNCC4)nc32)cc1
26.4%: max response [11, 18]
inactive: activity change, negative = inhibition [2] 26.2% | Potency [5] > 9.22 µM | Potency [6] > 46 µM | Potency [8] | Potency [10] | activity change, negative = inhibition [11] 7.55% | Potency [12] | Potency [13] | Potency [14] | Potency [15]
active: Potency [3] 15.8 µM
16.8%: max response [11, 17]

CN1CCN(c2ncc3nc(-c4cccs4)c(=O)n(Cc4cccs4)c3n2)CC1
active: Potency [3] 15.8 µM
-4.19%: max response [11, 18]
inactive: Potency [1] > 11.4 µM | Potency [5] > 9.22 µM | Potency [6] > 46 µM | Potency [8] | Potency [10] | activity change, negative = inhibition [11] -5.19% | Potency [12] | Potency [13] | Potency [14] | Potency [15]
2.92%: max response [11, 17]

COCCn1c(=O)c(-c2ccccc2)nc2cnc(Nc3cccc(OC)c3)nc21
active: Potency [3] 3.98 µM
0.127%: max response [11, 18]
-0.938%: max response [11, 17]
inactive: Potency [1] > 11.4 µM | activity change, negative = inhibition [16] -5.93% | activity, negative = inhibition [4] -18.3% | Potency [5] > 9.22 µM | Potency [6] > 46 µM | Potency [7] | activity change, negative = inhibition [11] 1.38% | Potency [12] | Potency [13] | Potency [14] | Potency [15]
